# Reference: the supplement of paper PMC12282887
# ± gives the standard deviation of the averaged measurements.
# Tested on: E. coli BW25113 marRABp lux reporter
# Assay: promoter activity interaction Z-score (Lux/OD deviation from empty-vector control); higher = stronger promoter induction by the compound
# Experimental: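 E. coli BW25113 (wild type or ΔmarA/ΔsoxS/Δrob) carrying pTU175 luxCDABE promoter reporters was grown in LB in 384-well plates at 37°C with each of 94 compounds at 4 two-fold concentrations, in biological duplicates. Luminescence and OD600 were read every 30 min for 12 h and integrated as AUC over 8 h (0-8 h WT, 1-9 h mutants). Lux AUC was divided by OD AUC; the interaction score is the residual of a Huber robust fit of each promoter against the empty-vector control, then Z-transformed per promoter.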
structure (smiles),measurement,setting,value
C[n+]1ccc(-c2cc[n+](C)cc2)cc1 [Paraquat],promoter activity interaction Z-score,"0.64 µg/ml, genetic background: wild type",0.0393 ± 0.059
same,promoter activity interaction Z-score,"0.64 µg/ml, genetic background: ΔmarA",0.259 ± 0.056
same,promoter activity interaction Z-score,"0.64 µg/ml, genetic background: Δrob",0.471 ± 0.061
same,promoter activity interaction Z-score,"0.64 µg/ml, genetic background: ΔsoxS",0.397 ± 0.44
same,promoter activity interaction Z-score,"1.3 µg/ml, genetic background: wild type",0.123 ± 0.012
same,promoter activity interaction Z-score,"1.3 µg/ml, genetic background: ΔmarA",0.332 ± 0.16
same,promoter activity interaction Z-score,"1.3 µg/ml, genetic background: Δrob",0.857 ± 0.029
same,promoter activity interaction Z-score,"1.3 µg/ml, genetic background: ΔsoxS",0.407 ± 0.47
same,promoter activity interaction Z-score,"2.6 µg/ml, genetic background: wild type",0.508 ± 0.11
same,promoter activity interaction Z-score,"2.6 µg/ml, genetic background: ΔmarA",0.467 ± 0.19
same,promoter activity interaction Z-score,"2.6 µg/ml, genetic background: Δrob",1.16 ± 0.33
same,promoter activity interaction Z-score,"2.6 µg/ml, genetic background: ΔsoxS",0.215 ± 0.34
same,promoter activity interaction Z-score,"5.1 µg/ml, genetic background: wild type",1.52 ± 0.99
same,promoter activity interaction Z-score,"5.1 µg/ml, genetic background: ΔmarA",1.25 ± 0.44
same,promoter activity interaction Z-score,"5.1 µg/ml, genetic background: Δrob",2.54 ± 0.066
same,promoter activity interaction Z-score,"5.1 µg/ml, genetic background: ΔsoxS",0.698 ± 0.45
NCCc1c[nH]c2ccc(O)cc12 [Serotonine],promoter activity interaction Z-score,"13.3 µg/ml, genetic background: wild type",-0.413 ± 0.011
same,promoter activity interaction Z-score,"13.3 µg/ml, genetic background: ΔmarA",-0.686 ± 0.15
same,promoter activity interaction Z-score,"13.3 µg/ml, genetic background: Δrob",-0.419 ± 0.028
same,promoter activity interaction Z-score,"13.3 µg/ml, genetic background: ΔsoxS",-0.41 ± 0.18
same,promoter activity interaction Z-score,"26.6 µg/ml, genetic background: wild type",-0.214 ± 0.13
same,promoter activity interaction Z-score,"26.6 µg/ml, genetic background: ΔmarA",-0.554 ± 0.18
same,promoter activity interaction Z-score,"26.6 µg/ml, genetic background: Δrob",-0.414 ± 0.15
same,promoter activity interaction Z-score,"26.6 µg/ml, genetic background: ΔsoxS",-0.421 ± 0.26
same,promoter activity interaction Z-score,"53.2 µg/ml, genetic background: wild type",-0.616 ± 0.21
same,promoter activity interaction Z-score,"53.2 µg/ml, genetic background: ΔmarA",-0.71 ± 0.041
same,promoter activity interaction Z-score,"53.2 µg/ml, genetic background: Δrob",-0.479 ± 0.089
same,promoter activity interaction Z-score,"53.2 µg/ml, genetic background: ΔsoxS",-0.523 ± 0.25
same,promoter activity interaction Z-score,"106.3 µg/ml, genetic background: wild type",-0.518 ± 0.15
same,promoter activity interaction Z-score,"106.3 µg/ml, genetic background: ΔmarA",-0.531 ± 0.2
same,promoter activity interaction Z-score,"106.3 µg/ml, genetic background: Δrob",-0.324 ± 0.025
same,promoter activity interaction Z-score,"106.3 µg/ml, genetic background: ΔsoxS",-0.498 ± 0.093
C[C@]12CC[C@H]3[C@@H](CCC4=CC(=O)CC[C@@]43C)[C@@H]1CC[C@@H]2O [Testosterone],promoter activity interaction Z-score,"18 µg/ml, genetic background: wild type",-0.549 ± 0.28
same,promoter activity interaction Z-score,"18 µg/ml, genetic background: ΔmarA",-0.238 ± 0.15
same,promoter activity interaction Z-score,"18 µg/ml, genetic background: Δrob",-0.5774 ± 0.0046
same,promoter activity interaction Z-score,"18 µg/ml, genetic background: ΔsoxS",-0.238 ± 0.058
same,promoter activity interaction Z-score,"36.1 µg/ml, genetic background: wild type",-0.712 ± 0.027
same,promoter activity interaction Z-score,"36.1 µg/ml, genetic background: ΔmarA",-0.0596 ± 0.21
same,promoter activity interaction Z-score,"36.1 µg/ml, genetic background: Δrob",-0.24 ± 0.17
same,promoter activity interaction Z-score,"36.1 µg/ml, genetic background: ΔsoxS",-0.368 ± 0.14
same,promoter activity interaction Z-score,"72.1 µg/ml, genetic background: wild type",-0.654 ± 0.22
same,promoter activity interaction Z-score,"72.1 µg/ml, genetic background: ΔmarA",-0.0306 ± 0.33
same,promoter activity interaction Z-score,"72.1 µg/ml, genetic background: Δrob",-0.303 ± 0.014
same,promoter activity interaction Z-score,"72.1 µg/ml, genetic background: ΔsoxS",-0.398 ± 0.14
same,promoter activity interaction Z-score,"144.2 µg/ml, genetic background: wild type",-0.399 ± 0.038
same,promoter activity interaction Z-score,"144.2 µg/ml, genetic background: ΔmarA",-0.0772 ± 0.21
same,promoter activity interaction Z-score,"144.2 µg/ml, genetic background: Δrob",-0.448 ± 0.17
same,promoter activity interaction Z-score,"144.2 µg/ml, genetic background: ΔsoxS",-0.258 ± 0.0049
